Reference: PubChem BioAssay AID686979 (National Center for Advancing Translational Sciences (NCATS), 2013)
The campaign covered roughly 420,000 compounds. About 50,000 (12%) were called active. Roughly 26% stayed inconclusive and do not appear here. This excerpt belongs to a sample that is enriched for actives. A number with no mark means an inactive call. Calls follow the shape of the dose curve; as a rule, active = well fitted inhibition curve with a large enough effect; inconclusive = small, poorly fitted or top-dose-only effect; inactive = flat fitted curve, though single readings scatter.

Assay: qHTS for Inhibitors of human tyrosyl-DNA phosphodiesterase 1 (TDP1): qHTS in cells in presence of CPT; also: nearly all actives have a fitted effect of over 55% in size
Conditions: chicken DT40 Tdp1-/-;hTDP1 cells + 20 nM CPT, ATP luminescence, 48 h; series mostly up to 46.2 µM; activity change, negative = growth inhibition: at the top concentration
Summary of the method: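 Chicken DT40 Tdp1-/- cells stably complemented with human TDP1 were seeded at 400 cells/well in medium containing 20 nM camptothecin, exposed to pin-transferred compounds, and grown at 37 °C for at least 48 hr. Viability was read as ATP luminescence.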
% is scaled to controls: 0 for no effect and ±100 for the full control effect; potency is read from the fitted curve at half-maximal effect.

Structure (SMILES)	activity change, negative = growth inhibition [%]	Potency
O=C(Nc1ccncc1)c1ccc([N+](=O)[O-])cc1Cl	-26.5	
COc1ccc(-n2nnnc2-c2nc3ccccc3s2)cc1	13.4	
O=S1(=O)C[C@@H](N2CCN(CCO)CC2)[C@H](COCc2ccccc2)N1	-4.37	
O=C(NCCCNc1ccc([N+](=O)[O-])cc1Cl)c1ccccc1F	6.04	
O=C(/C=C/Sc1ncn[nH]1)c1ccc(Cl)cc1		2.31 µM (active)
COc1ccccc1CNCc1cccs1	-5.33	
COc1ccc(Cl)cc1NC(=O)NC(C)C(C)(C)C (stereo not drawn)	18.8	
O=C(O)c1ccccc1-c1ccccc1C(=O)Nc1cccc2ccccc12	1.67	
COc1cccc(-c2cnc(C(O)c3ccccc3OC)[nH]2)c1 (stereo not drawn)	-15.6	
CCOC(=O)/C(C#N)=C/c1cn(CCC(=O)O)nc1-c1ccc(Br)cc1	-3.43	
O=C(OCCN=C1NS(=O)(=O)c2ccccc21)c1cccc([N+](=O)[O-])c1	-30.4	
Cc1ccc(OCC(=O)Nc2ccc(S(=O)(=O)Nc3ccccn3)cc2)cc1	-5.79	
CCCCN(C(=O)CCNC(=O)NC12CC3CC(CC(C3)C1)C2)c1c(N)n(CCCC)c(=O)[nH]c1=O	-12.9	
Cc1ccc(NC(=O)CN2CCC(C(N)=O)CC2)cc1[N+](=O)[O-]	-17.2	
CNc1cnc(-c2cc(OC)c(OC)c(OC)c2)cn1	8.84	
CC(C)c1cccc(C(C)C)c1Nc1cn[nH]c1		14.6 µM (active)
COc1ccc(-n2nc(C(=O)NCCc3ccc(Cl)cc3)c3c4ccccc4n(C)c3c2=O)cc1Cl		3.66 µM (active)
Cc1ccc(S(=O)(=O)N[C@H]2CCC[C@@H]2O)cc1	23.7	
CC(C)N(C)C(=O)CCc1nnc(CCc2c[nH]c3ccccc23)o1	-6.4	
O=C(O)c1ccc(CSc2nc3cccnc3n2Cc2cccc(F)c2)cc1	-1.39	
Cc1ccc(S(=O)(=O)NCC(=O)N(CC(=O)NC(C)(C)C)Cc2cccs2)cc1	-4.73	
Cc1nnc2n1N=C(c1ccccc1)CS2	13.6	
O=C(CCc1ccc(S(=O)(=O)NC2CCCCC2)cc1)NCc1ccccc1	-18.8	
COc1ccc(/C=N\NC(=O)c2sc(N)nc2C)cc1OC	-28.3	
CCCCCCCCCCOC(=O)Cn1c(COc2cccc(OC)c2)[n+](C)c2ccccc21		2.31 µM (active)
CCOc1ccccc1CNC(=O)C1CCCN(S(=O)(=O)c2ccc3c(ccn3C)c2)C1 (stereo not drawn)		14.6 µM (active)

Structure (SMILES)	activity change, negative = growth inhibition [%]	Potency
COc1ccc(NC(=O)c2ccccc2CC[N+](=O)[O-])cc1	2.49	
COc1ccc(CCNC(=O)CN2C(=O)CCSc3ccccc32)c(OC)c1	28.7	
Cc1c(C)n2c(SCC(=O)NC3CCCC3)nnc2[nH]c1=O	13.3	
COc1ccc(C2=NN(C(C)=O)C(c3ccccc3)C2)cc1 (stereo not drawn)	-23.8	
O=C(NNC(=S)NCCCN1CCOCC1)c1ccncc1	3.15	
S=C(NN=Cc1ccccn1)Nc1ccccn1		1.46 µM (active)
CN(C(=O)CN1C(=O)/C(=C/c2ccc(Cl)cc2)SC1=S)C1CCS(=O)(=O)C1 (stereo not drawn)		18.4 µM (active)
CCN(CC(=O)NCc1cccs1)C(=O)/C=C/c1ccc(C)cc1	-23.4	
CCCCNC(=O)C(C)N(CCN(C)C)C(=O)CCCN1C(=O)NC(c2ccc(Cl)cc2)C(C(=O)OCc2ccccc2)=C1C (stereo not drawn)		20.6 µM (active)
CC(Oc1ccccc1F)C(=O)NN (stereo not drawn)	-0.304	
Cc1cccc(NC(=O)CSC(N)=O)c1C		25.9 µM (active)
O=C(O)c1ccc([N+](=O)[O-])cc1Sc1ccsc1	-11.6	
CN(C)c1ccc2c(=O)[nH][nH]c(=O)c2c1	8.58	
C/C=C/C1=C(C(=O)O)N2C(=O)[C@@H](NC(=O)[C@H](N)c3ccc(O)cc3)[C@H]2SC1	22.8	
CCCCSc1[nH]c(=O)c(C(=O)OCC)cc1C#N	-15.2	
O=C(CSc1ncccn1)N1CCCC1	-6.15	
CCOc1ccc(C(=O)Nc2cccc(-c3ccc4nncn4n3)c2)cc1		20.6 µM (active)
COC(=O)c1c(C(=O)OC)c2n(c1C)CCS2	9.43	
O=C(Nc1c[nH]c(=O)[nH]c1=O)OCc1ccccc1	-14.3	
Cc1[nH]nc(-c2ccc(OCc3cnn(-c4ccccc4)c3)cc2O)c1Oc1ccc(Cl)cc1		18.4 µM (active)
CN(C)/C(=N\OC(=O)c1ccccc1)c1nonc1N	8	
CCc1ccc(NC(=O)N2CCc3ccccc3C2)cc1	-21.3	
O=C1CSc2ccc(C(=O)NCc3ccccn3)cc2N1	-1.26	
CCn1cc(C(=O)NCC(=O)NC(C)(C)CO)c(=O)c2cc3c(cc21)OCO3	14.7	
C[C@@H]1ON(C)[C@H]2C[C@H]3c4cc(N5CCN(C)CC5)ccc4CCN3C(=O)[C@@H]12	-7.89	
O=C(NCc1ccc2c(c1)OCO2)c1cc(F)c(F)cc1Cl	21.1	

Structure (SMILES)	activity change, negative = growth inhibition [%]	Potency
Cc1cccc(C)c1N1CCN(S(=O)(=O)N2CCCCC2)CC1	-11.1	
CCOc1ccc(C2c3[nH]c4ccccc4c3CCN2Cc2cccn2-c2ncccn2)cc1 (stereo not drawn)		20.6 µM (active)
CCOc1ccc(NS(=O)(=O)c2ccc(C(=O)NCC3CCCO3)cc2)cc1 (stereo not drawn)	-27.2	
CCOc1ccc(NC(=O)CCC(=O)N/N=C/c2ccc([N+](=O)[O-])s2)cc1		10.3 µM (active)
CCn1nc(C)cc1C(=O)N1CCCC(C(=O)c2cccc(OC)c2)C1 (stereo not drawn)	-26.5	
Cc1nc(N)sc1-c1ccccc1	-0.668	
O=C(N/N=C/c1ccco1)c1csc2c1CCCC2	-2.91	
CCN(CC)S(=O)(=O)c1ccc(OC)c(NC(=O)CCc2c(C)noc2C)c1	1.45	
O=C(O)c1ccc(NC(=O)c2cn(-c3ccccc3)nc2-c2ccc(Cl)cc2)cc1		20.6 µM (active)
Cc1ccc(OCc2n[nH]c(=S)n2-c2ccccc2)cc1	-19.1	
COCCNC(=O)C1(C)CCCN(Cc2cccc(F)c2)C1 (stereo not drawn)	-22.2	
CC(=O)Nc1ccc(S(=O)(=O)N2CCn3cccc3C2C)cc1 (stereo not drawn)	-5.77	
CC(C)=CCN1CCN(CCCc2ccccc2)CC1CCO (stereo not drawn)	-2.58	
COc1ccc(C)cc1N(C)C(=O)c1c(C)oc2ncnc(N3CCOCC3)c12	24.5	
CC1(C(=O)Nc2cccc3cccnc23)CCN1C(=O)CCC1CCCC1 (stereo not drawn)		16.4 µM (active)
CCN(CC)c1ccc2cc(C(N)=O)/c(=N\NC(=O)c3ccncc3)oc2c1		16.4 µM (active)
COc1ccc(NC(=O)N(C)C[C@@H]2OCc3cn(nn3)CCCC(=O)N([C@H](C)CO)C[C@H]2C)c(OC)c1	-5.76	
COc1cccc(Cn2c(=O)c(CCc3ccccc3)nc3cnc(N(C)C)nc32)c1	-20.6	
CCN(CC)Cc1c(C(=O)N/N=C/c2cccc(OCc3ccc(F)cc3)c2)nnn1-c1nonc1N	-7.48	
O=C(COC(=O)c1ccc(N2CCCC2=O)cc1)c1ccc(OC(F)F)cc1	-3.15	
CN(C(=O)CN1C(=O)S/C(=C\c2ccccc2F)C1=O)C1CCS(=O)(=O)C1 (stereo not drawn)	-18.2	
COc1ccccc1NC(=O)c1c(Br)cnn1C	-14.9	
CCOC(=O)C1CCN(C(c2ccc(F)cc2)c2sc3nc(-c4ccco4)nn3c2O)CC1 (stereo not drawn)	-0.823	
CCCCN(CC)C(=O)c1ccc2c(c1)OCO2	-16.7	
CN1C(=O)[C@H]2[C@@H](/C=C/c3ccccc3)N3C(=O)CN(Cc4ccc(-c5ccccc5)cc4)C(=O)[C@@]3(C)[C@H]2C1=O		25.9 µM (active)
COc1ccccc1NC1=NC(c2ccc(Cl)cc2)N=C(N)N1 (stereo not drawn)		5.17 µM (active)

Structure (SMILES)	activity change, negative = growth inhibition [%]	Potency
CCOC(=O)C1CCCN(C(=O)C2CCN(c3nnc(-n4cccc4)s3)CC2)C1 (stereo not drawn)	-2.31	
NS(=O)(=O)c1ccc(CCNC(=O)CNC(=O)Cc2ccccc2)cc1	9.87	
COc1cccc(C(=O)NCc2ccc3c(c2)CCN3C(=O)c2ccncc2)c1	-12.1	
CC(C)(C)C(=O)Nc1ccc(-c2cn3cccnc3n2)cc1	-23.9	
COc1ccc(C(=O)O)cc1S(=O)(=O)NCc1cccnc1	-2.76	
Cc1ccc(S(=O)(=O)NC(C(=O)N2CCOCCOCCOCCOCC2)c2ccccc2)cc1 (stereo not drawn)	-0.594	
O=C(NC1CC1)C(Cc1ccccc1)NS(=O)(=O)c1ccccc1F (stereo not drawn)		16.4 µM (active)
Cc1ccc(Cl)cc1NC(=O)C(C)n1nnc2sc(-c3ccccc3)cc2c1=O (stereo not drawn)	-17.5	
CC1CCC(N2CC(=O)N(CCC3=CCCCC3)C(c3ccc(F)cc3)C2=O)CC1 (stereo not drawn)		13 µM (active)
CCN1C(=O)c2cccc3c(N)ccc1c23		11.6 µM (active)
Cc1cccnc1C(NC(=O)C1CCN(Cc2ccc(Cl)c(Cl)c2)CC1)c1ccc(Cl)cc1 (stereo not drawn)		3.26 µM (active)
Cc1ccc(Cl)cc1NC(=O)CSc1nccn1C	-9.01	
O=C(CCn1ccc([N+](=O)[O-])n1)Nc1nccs1	1.03	
CCC(NC(=O)c1cc(COc2ccc(F)c(F)c2)on1)c1ccncc1 (stereo not drawn)		20.6 µM (active)
CCCC/S(C)=N/S(=O)(=O)c1ccc(C)cc1 (stereo not drawn)	20	
COc1cc(/C=C2\CCCc3c2nc2ccccc2c3C(=O)O)cc(Cl)c1O	5.4	
CCOC(=O)c1ccc(NC(=O)Cn2c(=O)n(-c3ccc(C)cc3)c(=O)c3c2cnn3C)cc1	-19.4	
CCc1ccc2c(c1)C(c1ccc([N+](=O)[O-])cc1)=NNC(c1ccccc1)=N2	-24.4	
CCC(=O)N1CCc2cc(S(=O)(=O)CCC(=O)N3CCN(c4ccccc4F)CC3)ccc21	-15.1	
COCCNC(=O)C(OC(=O)c1cccs1)c1ccc(F)cc1 (stereo not drawn)	2.93	
O=C(Nc1ccccc1C(=O)O)c1ccc(N2C(=O)C3CC=CCC3C2=O)cc1 (stereo not drawn)	6.38	
CCOc1ccc(N2CC(C(=O)N/N=C/c3sccc3C)CC2=O)cc1 (stereo not drawn)	9.79	
COc1ccccc1-n1c(SCC(=O)Nc2cccc(C(=O)O)c2)nnc1-c1ccccc1O	-3.19	
COc1ccc(N2C(=O)CC(SC(C)C)C2=O)cc1 (stereo not drawn)	-5.56	
Cc1cccc(NC(=O)C2CCN(S(=O)(=O)c3c(C)noc3/C=C/c3ccco3)CC2)c1		16.4 µM (active)
